Results on eight molecules are retold here after PubChem BioAssay (Tox21).

The nature of experiment [1]: qHTS assay to identify small molecule antagonists of the estrogen receptor alpha (ER-alpha) signaling pathway using the BG1 cell line in the presence of 0.1 nM 17-beta-estradiol - cell viability counter screen (AID 1259241). Note: nearly all actives have a fitted effect of over 40% in size. Summed up: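 Cytotoxicity counter-screen: live-cell protease activity measured by fluorescence (30 min reagent step) in the same wells. Cells were VM7Luc4E2 with endogenous ER-alpha and ERE-driven luciferase, treated 22 hr at 37C alongside 0.1 nM 17beta-estradiol final.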
(In general: In qHTS, concentration-response curves come from the screen itself.)

Experiment [2] can be described thus: qHTS assay to identify small molecule antagonists of the androgen receptor (AR) signaling pathway using the MDA cell line in the presence of 0.5 nM R1881 - cell viability counter screen (AID 1259242). Note: nearly all actives have a fitted effect of over 45% in size. Summed up:
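qHTS format. MDA-kb2 (MMTV-luc, AR/GR responsive) + cpd + 0.5 nM R1881 final, 16 hr 37C/0% CO2 → CellTiter-Fluor 30 min → fluorescence intensity.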

Experiment [3] deals with Estrogen receptor (Homo sapiens) (UniProt P03372). The experiment is described as follows: qHTS assay to identify small molecule antagonists of the estrogen receptor alpha (ER-alpha) signaling pathway using the BG1 cell line in the presence of 0.1 nM 17-beta-estradiol (AID 1259244). Note: nearly all actives have a fitted effect of over 50% in size. In outline: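 Reporter is a stably transfected luciferase under four estrogen responsive elements in VM7Luc4E2 cells expressing native full-length ER-alpha; inhibition of 0.1 nM (final) 17beta-estradiol-driven signal over 22 h is read by luminescence.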
Estrogen receptor (Homo sapiens), sequence (P03372 whole entry, looked up): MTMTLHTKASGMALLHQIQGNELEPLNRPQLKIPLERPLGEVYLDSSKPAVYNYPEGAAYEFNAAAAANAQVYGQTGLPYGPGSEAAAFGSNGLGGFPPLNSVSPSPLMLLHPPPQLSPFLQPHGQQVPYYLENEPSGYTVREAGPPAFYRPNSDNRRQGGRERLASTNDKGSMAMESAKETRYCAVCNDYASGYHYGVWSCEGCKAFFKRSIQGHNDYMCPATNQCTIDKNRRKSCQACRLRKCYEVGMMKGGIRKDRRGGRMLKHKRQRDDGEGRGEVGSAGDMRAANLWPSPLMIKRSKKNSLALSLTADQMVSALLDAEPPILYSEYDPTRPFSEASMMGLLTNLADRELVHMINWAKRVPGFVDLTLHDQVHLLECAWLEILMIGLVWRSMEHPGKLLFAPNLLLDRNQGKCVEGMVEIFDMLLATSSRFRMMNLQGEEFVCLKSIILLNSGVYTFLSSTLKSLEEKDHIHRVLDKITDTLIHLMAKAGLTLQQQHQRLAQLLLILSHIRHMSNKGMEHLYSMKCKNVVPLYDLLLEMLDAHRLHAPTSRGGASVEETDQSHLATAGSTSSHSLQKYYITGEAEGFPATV

Experiment [4] is described as follows: qHTS assay to identify small molecule HDAC inhibitors (AID 1259364).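 Note: wild-type HCT-116 cells with endogenous class I/II HDAC activity; top concentration of the series differs between compounds; nearly all actives have a fitted effect of over 45% in size.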 Summed up:
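Quantitative high-throughput format: overnight-seeded HCT-116 cells got compounds for 2 hr at 37C; HDAC-Glo I/II reagent added, 30 min RT, luminescence measured.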

The nature of experiment [5]: qHTS assay to identify small molecule HDAC inhibitors - cell viability counter screen (AID 1259365). Note: series mostly up to about 92 µM; nearly all actives have a fitted effect of over 50% in size. In outline:
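CellTiter-Glo luminescence (30 min, room temperature) reported viability after a 2 h compound exposure at 37 C. Cells: wild-type HCT-116, 1,500 per well, seeded the night before.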

Experiment [6] can be described thus: qHTS assay to identify small molecule agonists of the sonic hedgehog signaling (Shh) pathway - cell viability counter screen (AID 1259366). Note: nearly all actives have a fitted effect of over 50% in size. Note: potency is the fitted concentration of half-maximal effect. In outline: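 Cytotoxicity counter screen: CellTiter-Fluor reagent added after 23 h compound exposure, then 1 h at 37C and fluorescence read. Cells were 3T3 Gli1-Luc, seeded 2,000 per well and dosed 4 h post-plating.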
Experiment [7] is described as follows: qHTS assay to identify small molecule antagonists of the sonic hedgehog signaling (Shh) pathway - cell viability counter screen (AID 1259367). Note: nearly all actives have a fitted effect of over 55% in size. Note: potency is the fitted concentration of half-maximal effect. Summed up:
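Viability was read by CellTiter-Fluor fluorescence in the same wells, reagent added 23 hr into compound treatment and incubated 1 hr at 37C. The 3T3 Gli1-Luc reporter cells (2,000/well) received conditioned medium after compound and ran 24 hr.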

Experiment [8] in a line: qHTS assay to identify small molecule agonists of the sonic hedgehog signaling (Shh) pathway (AID 1259368; calls by dose curve;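 note: NIH/3T3-derived 3T3Gli1-Luc cells carrying a stable Gli1-driven firefly luciferase reporter; series mostly up to about 92 µM; nearly all actives have a fitted effect of over 15% in size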). Summed up: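 Quantitative high-throughput format using a Gli1-driven firefly luciferase reporter line derived from NIH/3T3 cells. After a 24 hr compound treatment at 37 C and 5% CO2, luminescence reported Gli1 response element activity.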
Experiment [9] is described as follows: qHTS assay to identify small molecule antagonists of the sonic hedgehog signaling (Shh) pathway (AID 1259369; calls by dose curve; note: nearly all actives have a fitted effect of over 45% in size; note: potency is the fitted concentration of half-maximal effect). Summed up: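 Stable Gli1-Luc reporter NIH/3T3 clone; quantitative HTS in stimulated mode with conditioned medium. Luminescence measured after 24hr compound treatment at 37 C.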
Experiment [10] deals with Estrogen receptor beta (Homo sapiens) (UniProt Q92731). The experiment is described as follows: qHTS assay to identify small molecule agonists of the estrogen receptor beta (ER-beta) signaling pathway (AID 1259377; active = well fitted activation curve with a large enough effect in the signal ratio in the repeat runs, not every such curve was filed as active; the % refers to the signal ratio). In outline:
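Ratiometric beta-lactamase FRET read-out came after 2 h substrate loading at room temperature. It followed 16 h compound treatment at 37C of GripTite HEK293T cells carrying a UAS-bla reporter, plated in 2% charcoal-stripped FBS medium.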

Experiment [11] in a line: qHTS assay to identify small molecule agonists of the androgen receptor (AR) signaling pathway in the presence of an antagonist - cell viability counter screen (AID 1259379).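 Note: MDA-kb2 human breast cancer cells carrying an MMTV luciferase reporter; series mostly up to about 92 µM; nearly all actives have a fitted effect of over 25% in size.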 Summed up: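 Nilutamide-containing (3.0uM final) MDA-kb2 cultures, 3,000 cells/well, were treated with compounds across 15 concentrations. After 16 hr at 37C with no CO2, cell viability was determined by CellTiter-Fluor fluorescence in the luciferase assay wells.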

A short description of experiment [12]: qHTS assay to identify small molecule agonists of the estrogen receptor beta (ER-beta) signaling pathway - cell viability counter screen (AID 1259380). Note: nearly all actives have a fitted effect of over 30% in size. Summed up:
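Steps: plate ER-beta-UAS-bla HEK293T cells, rest 6 hr; add compounds in DMSO; incubate 16 hr at 37C, 5% CO2; add FRET substrate 2 hr; add CellTiter-Glo, wait 30 min at room temperature; read luminescence.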

A short description of experiment [13]: qHTS assay to identify small molecule antagonists of the estrogen receptor beta (ER-beta) signaling pathway - cell viability counter screen (AID 1259382).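 Note: HEK293T cells carrying ER-beta-UAS-bla reporter stimulated with estradiol; series mostly up to about 92 µM; nearly all actives have a fitted effect of over 55% in size.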 Summed up:
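Viability is scored by CellTiter-Glo luminescence (30 min, room temperature) in ER-beta-UAS-bla HEK293T wells already read for reporter fluorescence. Compound exposure lasts 16 hr at 37C alongside 1nM 17-beta-estradiol in charcoal-stripped serum medium.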

In experiment [14] the target is Estrogen receptor (Homo sapiens) (UniProt P03372). The experiment is described as follows: qHTS assay to identify small molecule agonists of the estrogen receptor alpha (ER-alpha) signaling pathway in the presence of an antagonist (AID 1259383; calls by dose curve; note: top concentration of the series differs between compounds; nearly all actives have a fitted effect of over 15% in size). In outline:
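Readout was ERE-driven luciferase luminescence in VM7Luc4E2 cells, which express full-length ER-alpha endogenously. Compounds were tested at 15 concentrations for 22hr alongside 10.0nM ICI-182,780 (final concentration).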

Experiment [15] in a line: qHTS assay to identify small molecule agonists or antagonists of the thyroid stimulating hormone receptor (TSHR) signaling pathway - wild type cell line counter screen (AID 1259384; calls by dose curve). In outline: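 Counter screen in untransfected Hek293: compounds (15-point titration, triplicate) plus phosphodiesterase inhibitor Ro20-1724 added after 18 h plating; 30 min RT. Intracellular cAMP via competitive d2/cryptate immunoassay, 1 h incubation.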

For experiment [16], the target named is Thyrotropin receptor (Homo sapiens) (UniProt P16473). The experiment is described as follows: qHTS assay to identify small molecule antagonists of the thyroid stimulating hormone receptor (TSHR) signaling pathway (AID 1259385; calls by dose curve; note: nearly all actives have a fitted effect of over 20% in size). In outline:
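Antagonist mode: compound-treated TSHR-expressing HEK293 cells were stimulated with 1.5 ng/mL TSH (final) in presence of Ro20-1724 for 30 min at RT. HTRF cAMP detection after 1 h; each compound tested at 15 concentrations, triplicate.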

Experiment [17] can be described thus: qHTS assay to identify small molecule agonists of the estrogen receptor alpha (ER-alpha) signaling pathway in the presence of an antagonist - cell viability counter screen (AID 1259386).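 Note: series mostly up to about 92 µM; cells exposed to compounds for 22 h at 37 °C before the viability read; nearly all actives have a fitted effect of over 30% in size.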 In outline: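 In this counter screen, compound effects on VM7Luc4E2 viability were tested in the presence of the antagonist ICI-182,780 at 10.0nM final. Compounds were dosed at 15 concentrations, exposure lasted 22hr, and the CellTiter-Fluor signal was read.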

Experiment [18] concerns the target Androgen receptor (Homo sapiens) (UniProt P10275). Briefly: qHTS assay to identify small molecule antagonists of the androgen receptor (AR) signaling pathway using the MDA cell line in the presence of 0.5 nM R1881 (AID 1259243). Note: nearly all actives have a fitted effect of over 50% in size. Summed up:
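Antagonist mode quantitative HTS in MDA-kb2 MMTV-luciferase cells, agonist R1881 at 0.5 nM final, 16 hr exposure at 37C and 0% CO2, luminescent detection.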

In experiment [19] the target is Estrogen receptor beta (Homo sapiens) (UniProt Q92731). Briefly: qHTS assay to identify small molecule antagonists of the estrogen receptor beta (ER-beta) signaling pathway (AID 1259378; active = well fitted inhibition curve with a large enough effect in the signal ratio in the repeat runs, not every such curve was filed as active; the % refers to the signal ratio). In outline: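 Antagonist mode: compounds added to beta-lactamase reporter HEK293T ER-beta-UAS cells stimulated with E2 (1nM final), 16 hr at 37C. LiveBLAzer B/G FRET substrate, 2 hours room temperature, fluorescence read-out.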
Estrogen receptor beta (Homo sapiens), sequence (Q92731 whole entry, looked up): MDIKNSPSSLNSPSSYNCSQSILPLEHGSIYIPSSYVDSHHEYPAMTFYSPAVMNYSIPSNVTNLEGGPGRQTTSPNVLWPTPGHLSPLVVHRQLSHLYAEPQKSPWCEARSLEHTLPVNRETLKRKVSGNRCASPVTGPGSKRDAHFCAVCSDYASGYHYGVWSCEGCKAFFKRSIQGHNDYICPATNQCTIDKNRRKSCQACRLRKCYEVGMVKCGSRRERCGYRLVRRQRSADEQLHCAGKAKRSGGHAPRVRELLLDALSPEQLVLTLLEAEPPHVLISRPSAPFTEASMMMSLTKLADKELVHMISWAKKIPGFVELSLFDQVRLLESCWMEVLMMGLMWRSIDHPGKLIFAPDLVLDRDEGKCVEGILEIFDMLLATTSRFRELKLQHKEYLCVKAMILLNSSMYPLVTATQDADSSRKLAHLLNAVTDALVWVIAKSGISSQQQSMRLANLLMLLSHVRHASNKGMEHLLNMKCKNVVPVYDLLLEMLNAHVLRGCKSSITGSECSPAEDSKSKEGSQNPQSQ

Molecules are shown by their SMILES. Inconclusive results are not listed. Some structures have more than one record in an assay (separate samples or runs), and their calls can disagree. Calls of active or inactive are those of the source. Unless noted, calls come from the whole dose curve; as a rule, active = well fitted curve in the direction sought with a large enough effect in the repeat runs; inconclusive = weak or mixed curves; inactive = no such curve, though single readings can be large; an effect the other way counts as inactive or inconclusive.

Androgen receptor (Homo sapiens), sequence (P10275 whole entry, looked up): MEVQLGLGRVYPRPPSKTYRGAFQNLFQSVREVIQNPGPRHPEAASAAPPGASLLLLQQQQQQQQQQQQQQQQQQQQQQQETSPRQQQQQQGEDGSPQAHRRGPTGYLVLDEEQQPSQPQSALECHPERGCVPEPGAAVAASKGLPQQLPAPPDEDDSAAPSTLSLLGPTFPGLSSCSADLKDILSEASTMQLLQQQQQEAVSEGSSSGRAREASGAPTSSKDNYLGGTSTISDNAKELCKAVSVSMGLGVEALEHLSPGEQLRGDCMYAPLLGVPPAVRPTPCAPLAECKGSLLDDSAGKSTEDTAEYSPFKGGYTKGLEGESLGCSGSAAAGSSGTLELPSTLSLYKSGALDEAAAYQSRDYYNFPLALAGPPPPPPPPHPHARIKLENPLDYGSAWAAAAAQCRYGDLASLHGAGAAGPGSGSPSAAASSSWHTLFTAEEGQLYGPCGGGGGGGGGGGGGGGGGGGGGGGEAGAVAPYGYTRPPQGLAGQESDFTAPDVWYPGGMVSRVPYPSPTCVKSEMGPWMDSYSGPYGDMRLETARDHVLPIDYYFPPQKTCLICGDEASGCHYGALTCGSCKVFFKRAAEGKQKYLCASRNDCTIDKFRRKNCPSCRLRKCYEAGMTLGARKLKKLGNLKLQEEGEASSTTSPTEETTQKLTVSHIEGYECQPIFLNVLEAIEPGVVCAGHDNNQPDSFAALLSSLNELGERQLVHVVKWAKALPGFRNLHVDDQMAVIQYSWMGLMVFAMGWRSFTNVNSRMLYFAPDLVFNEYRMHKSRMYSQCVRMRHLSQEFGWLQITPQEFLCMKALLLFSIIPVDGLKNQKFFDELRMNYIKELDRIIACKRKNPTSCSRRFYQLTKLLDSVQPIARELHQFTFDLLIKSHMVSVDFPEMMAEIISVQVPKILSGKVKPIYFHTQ
Thyrotropin receptor (Homo sapiens), sequence (P16473 whole entry, looked up): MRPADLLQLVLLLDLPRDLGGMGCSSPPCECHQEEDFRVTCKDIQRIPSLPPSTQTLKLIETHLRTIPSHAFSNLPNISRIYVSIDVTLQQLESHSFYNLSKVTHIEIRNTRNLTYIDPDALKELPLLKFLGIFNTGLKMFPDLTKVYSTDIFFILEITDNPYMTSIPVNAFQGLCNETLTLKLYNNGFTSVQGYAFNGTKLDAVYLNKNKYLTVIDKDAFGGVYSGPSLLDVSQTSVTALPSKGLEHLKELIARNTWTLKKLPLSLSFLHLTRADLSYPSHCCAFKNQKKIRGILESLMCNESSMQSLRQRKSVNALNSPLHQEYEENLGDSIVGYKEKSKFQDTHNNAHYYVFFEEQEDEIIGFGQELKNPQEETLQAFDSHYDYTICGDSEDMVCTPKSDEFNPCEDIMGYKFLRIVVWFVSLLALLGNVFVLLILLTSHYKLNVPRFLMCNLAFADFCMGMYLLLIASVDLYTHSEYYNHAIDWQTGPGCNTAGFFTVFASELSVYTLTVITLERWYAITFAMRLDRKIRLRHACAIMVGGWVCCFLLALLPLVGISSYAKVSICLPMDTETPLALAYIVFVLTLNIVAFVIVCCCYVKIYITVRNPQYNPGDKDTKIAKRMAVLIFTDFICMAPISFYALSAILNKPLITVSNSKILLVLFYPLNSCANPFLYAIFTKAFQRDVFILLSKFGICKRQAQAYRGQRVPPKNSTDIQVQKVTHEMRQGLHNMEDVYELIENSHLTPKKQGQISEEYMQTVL

For `COc1c(Cl)ccc(Cl)c1C(=O)O`, the Potency entry in experiment [1], in [2], in [3], in [4], in [5] and in [6] was “inactive” in each case. The Potency entry in experiment [7], in experiment [8], in experiment [9], in experiment [10], in experiment [11] and in experiment [12] was “inactive” in each case. Also, the Potency entry in [13], in experiment [14], in experiment [15], in experiment [16] and in experiment [17] was “inactive” in each case.
On to `CC(C)(CO)CO`, for which the Potency entry in experiment [1], in [2], in [18], in experiment [3], in experiment [4] and in experiment [6] was “inactive” in each case. The Potency entry in [7], in experiment [8], in experiment [9], in experiment [10], in experiment [19] and in experiment [11] was “inactive” throughout. Further, the Potency entry in experiment [12], in [13], in experiment [14], in experiment [15], in [16] and in [17] was “inactive” each time.
As to `CO[Si](CCCNCCN)(OC)OC`, the Potency entry in experiment [1], in [2], in experiment [18], in experiment [4], in experiment [8] and in experiment [10] was “inactive” each time. Also, the Potency entry in experiment [11], in experiment [12], in experiment [13], in [15], in [16] and in experiment [17] was “inactive” each time. For the same molecule, the Potency was 5.53 µM (active) and inactive in experiment [6]; 15.6 µM (active) and inactive in experiment [7]; 8.76 µM (active) and inactive in experiment [9].
As for `CCCCCCCCC(=O)O`, the Potency entry in experiment [1], in [2], in experiment [3], in [4], in [5] and in experiment [6] was “inactive” each time. For the same molecule, the Potency entry in experiment [7], in [8], in [9], in experiment [10], in experiment [11] and in experiment [12] was “inactive” throughout. Moreover, the Potency result in [13], in experiment [14], in experiment [15], in [16] and in experiment [17] was “inactive” each time.
`CCCOCC(C)O` (stereo not drawn): the Potency entry in experiment [1], in experiment [2], in experiment [18], in [4], in [5] and in [6] was “inactive” in each case. Also, the Potency entry in experiment [7], in experiment [8], in [9], in experiment [11], in experiment [12] and in experiment [13] was “inactive” throughout. In addition, the Potency entry in experiment [15], in experiment [16] and in experiment [17] was “inactive” in each case.
For the molecule `CC(=O)OC/C=C(\C)CCC=C(C)C`, the Potency result in [1], in experiment [2], in experiment [3], in experiment [4], in experiment [5] and in experiment [6] was “inactive” throughout. In addition, the Potency entry in experiment [7], in experiment [8], in [9], in experiment [11], in experiment [12] and in experiment [13] was “inactive” in each case. For the same molecule, the Potency entry in experiment [14], in experiment [15], in experiment [16] and in experiment [17] was “inactive” in each case.
Consider `O=[N+]([O-])c1cc(C(F)(F)F)ccc1Cl`, for which the Potency entry in [1], in [2], in experiment [18], in experiment [4], in experiment [5] and in [6] was “inactive” each time. Also, the Potency entry in experiment [7], in experiment [8], in [9], in [10], in experiment [19] and in experiment [11] was “inactive” throughout. Moreover, the Potency result in experiment [12], in experiment [13], in [15], in experiment [16] and in experiment [17] was “inactive” in each case.
As to `O=Cc1ccc(CO)o1`, the Potency entry in [1], in experiment [2], in experiment [3], in experiment [4], in experiment [5] and in [6] was “inactive” throughout. In addition, the Potency entry in [7], in experiment [8], in [9], in experiment [10], in experiment [19] and in experiment [11] was “inactive” in each case. Moreover, the Potency entry in experiment [12], in experiment [13], in [14], in experiment [15], in experiment [16] and in [17] was “inactive” in each case.
